The results in this text go back to PubChem BioAssay AID651718 (The Scripps Research Institute Molecular Screening Center, 2012).

SMILES strings stand for the structures. Out of some 360,000 compounds screened, about 2,700 (0.75%) were called active. This excerpt belongs to a sample that is enriched for actives. Unmarked numbers belong to inactive results. Cut-off read from the data, not from the text of the source: active = inhibition above about 4.5%; inactive = the rest.

This test deals with Methionine sulfoxide reductase A (Bos taurus). The experiment in a line: inhibition of methionine sulfoxide reductase A – biochemical, absorbance, bovine, HTS, primary screen (AID 651718).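 Note: 0% = vehicle wells with enzyme and 100% = reference inhibitor wells.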 The following applies: purified bovine MsrA, absorbance read-out; at 15.5 µM; hits give high values.
Take `CCOc1cc(/C=C2\SC(N3CCCCC3)=NC2=O)ccc1O`: the inhibition is 4.93% (active).
The figure for `CC(C)c1ccc(/C=C2\NC(=O)NC2=O)cc1` is 1.9%; for `O=C(O)c1ccc(NN=CC2=C(N3CCOCC3)/C(=C/c3ccccc3)CC2)cc1` it is 2.43%; for `CCOC(=O)CNC(=O)N(C)[C@H]1C[C@H]2c3[nH]c4c(-c5ccc6c(c5)OCO6)cccc4c3CCN2C(=O)[C@H]1[C@H](C)O` it is 0.91%.
The figure for `O=C(Nc1c(Cl)c(C2CC2)nn1-c1ccccc1)C(Cl)(Cl)Cl` is -0.78%.
With `CCCN(CC(=O)Nc1ccccc1OC)C(=O)CCC(=O)c1ccc(F)cc1` the figure was -0.69%; with `Cc1oc2c(c1C(=O)N1CCOCC1)C(=O)c1ccccc1C2=O`, 14.1% (active).
As for `O=C1[C@@H](c2ccccc2)[C@@H](c2ccccc2)N1c1ccccc1`, the inhibition was 0%.
In the case of `CC1CCCN(c2cccc3c2S(=O)(=O)N(Cc2ccc(F)cc2)[C@@H](C)[C@H](c2ccccc2)O3)C1` (stereo partly drawn), the inhibition is 0.93%.
With `CCc1c(-c2ccccc2OC)ncn1CCc1ccccc1OC` the figure was 0.48%; with `Nc1ncnc2c1ncn2[C@@H]1O[C@H](C(=O)N[C@@H](CCc2ccccc2)C(=O)NCC(=O)N2CCOCC2)[C@@H](O)[C@H]1O`, -0.08%.
The figure for `O=C(O)c1cccc(NC(=S)N/N=C/c2c[nH]c3ccccc23)c1` is 5.25% (active); for `CC(=O)C1=C(C)N(Cc2ccccc2)C(=S)NC1c1cccc(Br)c1` (stereo not drawn) it is 0.33%.
Regarding `CC(=NNC(=O)c1ccncc1)c1ccc(Cl)c(Cl)c1`, the inhibition is -0.76%.
With `CC(C)(C)n1nc(C2CC2)c(Br)c1NC(=O)c1ccccc1F` the figure was -0.05%; with `CC1CCCCN1S(=O)(=O)c1ccc(C(=O)Nc2nnc(-c3cccs3)o2)cc1` (stereo not drawn), 4.79% (active).
The figure for `O=C(Cc1ccc([N+](=O)[O-])cc1)N/N=C/c1ccco1` is 1.04%; for `O=c1c2ccccc2nnn1CSc1nc2sc3c(c2c(=O)n1CC1CCCO1)CCC3` (stereo not drawn) it is -0.37%.
The figure for `COc1cc(/C=N/NC(=O)Nc2ccccc2)ccc1OCCOc1ccccc1C` is 0.83%; for `Cc1cc2nc3c(=O)[nH]c(=O)nc-3n(C[C@H](O)[C@H](O)[C@H](O)CO)c2cc1C` it is 2.57%; for `Cc1cc(NCc2ccco2)n2c(nc3ccccc32)c1C#N` it is -0.85%.
Consider `O=Cc1cn(-c2ccccc2)nc1-c1ccccn1`, for which the inhibition was 9.1% (active).
Turning to `COc1ccc(CN2CCCC(C(=O)N3CCCCC3)C2)cc1` (stereo not drawn), the inhibition is -0.76%.
As to `CCOC(=O)c1cc(C)nc(S(C)(=O)=O)c1C#N`, the inhibition is 1.83%.
With `CCOc1cc(/C=N/NC(=O)c2cccc(S(=O)(=O)N3CCOCC3)c2)ccc1OCC(=O)N(C)C` the figure was 4.25%; with `COC(=O)Cc1nnn2c1[C@H](C)[C@H](c1ccccc1[N+](=O)[O-])OCC2`, 0.24%; with `CS(=O)(=O)c1ccc2nc(NC(=O)c3ccc(Cl)nc3)sc2c1`, 4.77% (active).
With `O=C(N/C(=C\c1ccc([N+](=O)[O-])cc1)C(=O)N1CCOCC1)c1cccc(Br)c1` the figure was 2.94%.
With `COCC1CCN(C(=O)C2CCC(=O)N(CC3CCCCC3)C2)CC1` (stereo not drawn) the figure was -0.21%; with `CN1CCN(CCC(=O)N/N=C/C=C2\N(C)c3ccccc3C2(C)C)CC1`, 4.78% (active); with `CCCOc1ccc(/C(O)=C2/C(=O)C(=O)N(CCN(C)C)C2c2ccc(OC)c(OC)c2)cc1` (stereo not drawn), 1.66%.
Consider `COc1ccccc1-c1ccc([C@@H]2C[C@H]3[C@H](CON3C)CN2S(=O)(=O)c2cc(Cl)cc(Cl)c2)cc1`, for which the inhibition is -0.24%.
With `C[C@@H]1CN([C@H](C)CO)C(=O)CCCn2cc(nn2)CO[C@H]1CN(C)C(=O)Nc1ccc(N2CCCCC2)cc1` the figure was 0.88%.
The figure for `Clc1cccc2c1C1CC2CCN1Cc1ccccc1` (stereo not drawn) is -1.2%; for `CC(C=Cc1ccccc1)=NNS(=O)(=O)c1ccc([N+](=O)[O-])cc1` it is 0.99%; for `NCCCCCC(=O)N/N=C/c1ccc2nccnc2c1` it is 4.64% (active).
With `C/C(=N\NC(=S)NC1CCCCC1)c1ccc(C)o1` the figure was 2.23%; with `Cc1cc2c(C)nc(N/N=C/c3ccccc3)nc2o1`, 3.05%.
`CN1CCN(CC(=O)C23CC4CC(CC(C4)C2)C3)CC1`: the inhibition was -0.74%.
The figure for `CCOC(=O)c1c(NC(=S)NC(=O)/C=C/c2cccs2)sc(C)c1C` is -0.71%; for `NC(=O)c1ncn([C@@H]2O[C@H](C(=O)O)[C@@H](O)[C@H]2O)n1` it is 0.08%.
The figure for `CC[C@H](C)[C@H]1CNC(=O)C(=O)N1CC1CCN(CCc2ccc(OC)c(OC)c2)CC1` is -0.53%.
With `COc1ccc(/C=N/Nc2cc(N3CCOCC3)nc(C)n2)c(OC)c1` the figure was 5.8% (active); with `O=C(c1ccc(Cn2cc([N+](=O)[O-])cn2)o1)N1CCCC1`, 0.09%; with `COC(=O)C1=C(C)N(Cc2ccccc2C(F)(F)F)C(=NCc2ccc(C(F)(F)F)cc2)NC1c1ccc(F)cc1` (stereo not drawn), -2.62%.
As for `C/C(=N\Nc1ccccc1)c1cccs1`, the inhibition was -0.47%.
The figure for `O=C(NC(Cc1c[nH]c2ccccc12)C(=O)N/N=C/c1ccc(Br)cc1)c1cccs1` (stereo not drawn) is 1.85%; for `CCc1nnc(NS(=O)(=O)c2ccc(NC(=O)c3cccc(OC(F)(F)C(F)F)c3)cc2)s1` it is -0.35%; for `C/C(=N\NC(=O)COc1c(C)cccc1C)c1cccs1` it is -0.04%.
With `Cc1ccc2nc(SCc3nnc(-c4ccccc4[N+](=O)[O-])o3)c(C#N)cc2c1`, the inhibition is -0.69%.
The figure for `Nc1nnnn1/N=C/c1cccs1` is 0.3%.
The figure for `COc1ccccc1CC1(C)C(=O)Nc2ccc(OC(F)(F)F)cc21` (stereo not drawn) is -0.13%; for `Cn1nnnc1SCC(=O)Nc1sccc1C(N)=O` it is 0.13%; for `NC(=O)c1ccc(Nc2ccc3c(c2)CCC3)c([N+](=O)[O-])c1` it is 13.9% (active).
For the compound `COc1cc(/C=N/Nc2nn3cnnc3c3ccccc23)cc(OC)c1OC`, the inhibition is 5.31% (active).
For the compound `O=C(N/N=C/c1ccco1)c1ccc(C(=O)N/N=C/c2ccco2)o1`, the inhibition is 10% (active).
As for `CC(=O)Nc1ccc(/C=N/NC(=O)c2cccs2)cc1`, the inhibition is 5.38% (active).
The figure for `OC(c1ccccc1)(c1ccccc1)C1CCN(CCCOc2ccc(-c3ccsc3)cc2)CC1` is 0.25%.
With `COc1ccc(Cl)cc1NC(=O)CN(C)C(=O)c1cn(-c2ccccc2)nc1-c1cccs1` the figure was 0.13%; with `CN1CCCCC(NC(=O)C(C)(C)C)C1=O` (stereo not drawn), 0%.
With `COc1ccc(/C=C/C(=O)NC(=S)N2CCCC(C(N)=O)C2)cc1` (stereo not drawn) the figure was 5.75% (active).
For `CSc1ccc(/C=C2\NC(=O)NC2=O)cc1`, the inhibition was 7.41% (active).
With `C=CC1=CCN(S(=O)(=O)C(C)(C)C)[C@@H]1CCO` the figure was -1.1%.
The figure for `COC(=O)C1=C(C)N(Cc2ccccc2C(F)(F)F)C(=NCc2ccc(OC)cc2)NC1c1cccc(C(F)(F)F)c1` (stereo not drawn) is -3.43%; for `COC(=O)c1c(-c2ccc(OC)cc2)c2c(c3c4ccccc4n(S(=O)(=O)c4ccc(C)cc4)c13)C(=O)N(C)C2` it is 1.59%.
As to `COc1ccccc1CC(=O)Nc1ccc(S(=O)(=O)N2CCCC2)cc1`, the inhibition is -0.82%.
The figure for `COc1ccc(S(=O)(=O)N2CCCCCC2)cc1NC(=O)Cc1ccc(OC)c(OC)c1` is -0.53%.
With `Cc1ccc(C)c(NC2=NCC(=O)N2c2ccc3c(c2)OCCO3)c1` the figure was 0%; with `Cc1cc(OC(=O)NCCc2ccc(F)cc2)ccc1F`, 0.24%.
With `CC1(C(=O)NCc2ccccc2)CN(S(C)(=O)=O)CC(=O)N1CC(F)(F)F` (stereo not drawn) the figure was -0.74%.
Regarding `COc1cccc(CNC(=O)[C@H]2CCCN2C(=O)[C@H]2CCCN2C(=O)c2cc(F)cc(F)c2)c1`, the inhibition is 0.79%.
Regarding `COC(=O)[C@]12C[C@H](CC(=O)NCCC(C)C)C(=O)N(CCc3ccc(OC)c(OC)c3)C1=C[C@H](C(C)(C)C)O[C@@H]2C`, the inhibition was -0.48%.
With `COc1ccccc1/C=C1\SC(=O)N(CCC(=O)N(C)C2CCS(=O)(=O)C2)C1=O` (stereo not drawn) the figure was 1.66%; with `COc1ccc2[nH]c(=O)c(CNc3ccc(C)c(C)c3)cc2c1`, 1%.
The figure for `C/C(=N\Nc1nc2ccccc2[nH]1)c1cccs1` is 4.27%; for `CCn1cnc2scc(-c3ccc(C)c(C)c3)c2c1=O` it is 0.83%.
The figure for `COc1ccc(/C=C/C(=O)Nc2cccnc2)cc1OC` is 5.32% (active); for `COc1ccc(CCNC(=S)NC(=O)/C=C/c2ccc(C)cc2)cc1OC` it is 0.54%.
As for `COc1cc(Cl)c(S(=O)(=O)n2cnc(C)c2)cc1Cl`, the inhibition is 0.89%.
On to `CSc1nc2c(c(=O)[nH]1)C(c1cccc(Cl)c1Cl)CC(=O)N2` (stereo not drawn), for which the inhibition is -1.13%.
The figure for `Cc1cc(C)c(S(=O)(=O)NCCCN2CCOCC2)cc1Br` is -0.29%.
With `Cc1cc2c(cc1C)NC1(C[C@H]3CCC(=O)N4CC[C@@H](C1)[C@@H]34)C(=NC(C)(C)CC(C)(C)C)N2` (stereo partly drawn) the figure was 0.45%; with `COC(=O)CN1C(=O)C(O)=C(C(C)=O)C1c1ccc([N+](=O)[O-])cc1` (stereo not drawn), 4.6% (active).
Take `COc1ccc(NC(=O)N(C)C[C@@H]2OCCCC[C@@H](C)Oc3ccc(NC(=O)NC4CCCCC4)cc3C(=O)N([C@H](C)CO)C[C@@H]2C)cc1`: the inhibition is -0.24%.
The figure for `CC(Oc1ccccc1[N+](=O)[O-])C(=O)N/N=C/c1ccoc1` (stereo not drawn) is 1.1%.
With `Cc1c(C=O)c2ccccn2c1C(=O)c1ccncc1` the figure was 4.76% (active); with `Cc1cccc(C(=O)NC2CCN(CC(=O)Nc3cccc(Cl)c3)CC2)c1`, -0.97%.
With `Cc1ccc(C(=O)N/C(=C\c2cn(C)c3ccccc23)C(=O)N2CCN(C)CC2)cc1` the figure was 3.12%.
